16 compounds from PubChem BioAssay (NCI) can be followed below.

Compounds without any hit were thinned out: in the full panel of roughly 83,000, 20% have a hit.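 Interpretation: 100, growth as untreated; towards 0, rising growth inhibition; 0, no net growth; 0 to -100, cell death. Compounds scoring below 10 were considered active.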 Values without a mark were called inactive. Calls of active or inactive are those of the source.

This assay deals with HOP-62 NSCLC. Kind of assay: NCI-60 one-dose screen, 48 h (100 = growth as untreated, 0 = no growth, -100 = all killed). The conditions noted are these: 10 µM unless noted.
Regarding `Clc1nnc2c3ccccc3ccn12`, the growth is 98.5%. Then `COc1ccc(-c2nn(C(=O)NCCN(C)C)cc2-c2ccncc2)cc1Cl`, with 16%; and `CCN1C(=O)N(CC)C2C1NN=c1s/c(=C\c3ccco3)c(=O)n12` (stereo unspecified), with 28.2%. On to `CC(C)N(C(=S)SSC(=S)N(C(C)C)C(C)C)C(C)C`, for which the growth was 104%.

For the compound `CC(C)=CC[C@@H]1CC2(CC=C(C)C)C(=O)C(OC3(C(=O)c4ccccc4)C(=O)C4(CC=C(C)C)C[C@@H](CC=C(C)C)C(C)(C)C(CC=C(C)C)(C4=O)C3=O)(C(=O)c3ccccc3)C(=O)C(CC=C(C)C)(C2=O)C1(C)C` (stereo partly specified), the growth is 0.307% (active). With `CCCCCCCCCCCCCCCC1=NCCN1` the figure was 55.3%; with `COc1cc([N+](=O)[O-])cc(OC)c1OC`, 110%.

Turning to `NNC(=O)CSc1nc2scc(-c3ccccc3)c2c(=O)n1-c1ccccc1`, the growth is 91.4%. Take `C=CCN(CC#N)CC=C`: the growth was 98.5%. Then `CCOC(=O)Cn1c(-c2nonc2NC(=O)c2ccccc2F)nc2ccccc21`, with 73.2%; and `CCCCCCCOc1cccc(/C=C2\N=C3SCCCN3C2=O)c1`, with 108%; and `Cc1c2c(cc3c1[nH]c1ccccc13)C=NCC2`, with 96%. Consider `COc1cc(OC)c(Cl)cc1N`, for which the growth is 104%.

For `CS(=O)(=O)c1ccc(C(=O)Nc2ccc(Cl)c(-c3ccccn3)c2)c(Cl)c1`, the growth was 36%. `Cc1cc([N+](=O)[O-])c(C)cc1N`: the growth is 103%. Regarding `COc1cnc2c(c1)C(=O)c1c-2n(CCCN2CCNCC2)c(=O)c2cc(Cl)ccc12`, the growth was -24.4% (active).
